# Screens from PubChem BioAssay.
# The list is not random: actives were taken first. Their share in the collection is about 9%.
# G9a inh: inhibitors of human histone lysine methyltransferase G9a. G9a H3K9 monomethylation, AlphaScreen, 2 h. Potency, µM (top dose mostly 102 µM), hits mostly inhibitors. actives 8.8% (n = 350,000). AID 504332; further: nearly all actives have a fitted effect of over 75% in size
#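 Methyltransferase reactions run at room temperature for 2 h (20 nM enzyme, 500 nM biotin-H3K9 peptide, 20 uM SAM) after a 15 min compound preincubation; product detected by AlphaScreen beads and anti-H3K9me1 antibody.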
# HP1b chromo inh: HP1-beta chromodomain-methylated histone interaction inhibition; P83916; AlphaScreen HP1-beta / biotin-H3K9me3 peptide binding; Potency, µM (highest dose often 114 µM), usual class: inhibitors; actives 0.56% (n = 390,000); AID 540317; further: nearly all actives have a fitted effect of over 70% in size
#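 AlphaScreen: HP1-beta (50 nM) preformed 30 min with biotin-H3(1-18)K9me3 peptide (50 nM) in PBS pH 7.4, 0.01% Tween-20. Compound added for 30 min at RT, then streptavidin donor/nickel chelate acceptor beads (10 ug/mL) for 30 min.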
# BAZ2B block: BAZ2B (human) inhibition; AlphaScreen BAZ2B-H3K14Ac peptide displacement; Potency, µM (doses to about 114 µM), usual class: inhibitors; actives 4.4% (n = 360,000); AID 504333; further: nearly all actives have a fitted effect of over 60% in size
# Target sequence (Q9UIF8 whole entry, looked up): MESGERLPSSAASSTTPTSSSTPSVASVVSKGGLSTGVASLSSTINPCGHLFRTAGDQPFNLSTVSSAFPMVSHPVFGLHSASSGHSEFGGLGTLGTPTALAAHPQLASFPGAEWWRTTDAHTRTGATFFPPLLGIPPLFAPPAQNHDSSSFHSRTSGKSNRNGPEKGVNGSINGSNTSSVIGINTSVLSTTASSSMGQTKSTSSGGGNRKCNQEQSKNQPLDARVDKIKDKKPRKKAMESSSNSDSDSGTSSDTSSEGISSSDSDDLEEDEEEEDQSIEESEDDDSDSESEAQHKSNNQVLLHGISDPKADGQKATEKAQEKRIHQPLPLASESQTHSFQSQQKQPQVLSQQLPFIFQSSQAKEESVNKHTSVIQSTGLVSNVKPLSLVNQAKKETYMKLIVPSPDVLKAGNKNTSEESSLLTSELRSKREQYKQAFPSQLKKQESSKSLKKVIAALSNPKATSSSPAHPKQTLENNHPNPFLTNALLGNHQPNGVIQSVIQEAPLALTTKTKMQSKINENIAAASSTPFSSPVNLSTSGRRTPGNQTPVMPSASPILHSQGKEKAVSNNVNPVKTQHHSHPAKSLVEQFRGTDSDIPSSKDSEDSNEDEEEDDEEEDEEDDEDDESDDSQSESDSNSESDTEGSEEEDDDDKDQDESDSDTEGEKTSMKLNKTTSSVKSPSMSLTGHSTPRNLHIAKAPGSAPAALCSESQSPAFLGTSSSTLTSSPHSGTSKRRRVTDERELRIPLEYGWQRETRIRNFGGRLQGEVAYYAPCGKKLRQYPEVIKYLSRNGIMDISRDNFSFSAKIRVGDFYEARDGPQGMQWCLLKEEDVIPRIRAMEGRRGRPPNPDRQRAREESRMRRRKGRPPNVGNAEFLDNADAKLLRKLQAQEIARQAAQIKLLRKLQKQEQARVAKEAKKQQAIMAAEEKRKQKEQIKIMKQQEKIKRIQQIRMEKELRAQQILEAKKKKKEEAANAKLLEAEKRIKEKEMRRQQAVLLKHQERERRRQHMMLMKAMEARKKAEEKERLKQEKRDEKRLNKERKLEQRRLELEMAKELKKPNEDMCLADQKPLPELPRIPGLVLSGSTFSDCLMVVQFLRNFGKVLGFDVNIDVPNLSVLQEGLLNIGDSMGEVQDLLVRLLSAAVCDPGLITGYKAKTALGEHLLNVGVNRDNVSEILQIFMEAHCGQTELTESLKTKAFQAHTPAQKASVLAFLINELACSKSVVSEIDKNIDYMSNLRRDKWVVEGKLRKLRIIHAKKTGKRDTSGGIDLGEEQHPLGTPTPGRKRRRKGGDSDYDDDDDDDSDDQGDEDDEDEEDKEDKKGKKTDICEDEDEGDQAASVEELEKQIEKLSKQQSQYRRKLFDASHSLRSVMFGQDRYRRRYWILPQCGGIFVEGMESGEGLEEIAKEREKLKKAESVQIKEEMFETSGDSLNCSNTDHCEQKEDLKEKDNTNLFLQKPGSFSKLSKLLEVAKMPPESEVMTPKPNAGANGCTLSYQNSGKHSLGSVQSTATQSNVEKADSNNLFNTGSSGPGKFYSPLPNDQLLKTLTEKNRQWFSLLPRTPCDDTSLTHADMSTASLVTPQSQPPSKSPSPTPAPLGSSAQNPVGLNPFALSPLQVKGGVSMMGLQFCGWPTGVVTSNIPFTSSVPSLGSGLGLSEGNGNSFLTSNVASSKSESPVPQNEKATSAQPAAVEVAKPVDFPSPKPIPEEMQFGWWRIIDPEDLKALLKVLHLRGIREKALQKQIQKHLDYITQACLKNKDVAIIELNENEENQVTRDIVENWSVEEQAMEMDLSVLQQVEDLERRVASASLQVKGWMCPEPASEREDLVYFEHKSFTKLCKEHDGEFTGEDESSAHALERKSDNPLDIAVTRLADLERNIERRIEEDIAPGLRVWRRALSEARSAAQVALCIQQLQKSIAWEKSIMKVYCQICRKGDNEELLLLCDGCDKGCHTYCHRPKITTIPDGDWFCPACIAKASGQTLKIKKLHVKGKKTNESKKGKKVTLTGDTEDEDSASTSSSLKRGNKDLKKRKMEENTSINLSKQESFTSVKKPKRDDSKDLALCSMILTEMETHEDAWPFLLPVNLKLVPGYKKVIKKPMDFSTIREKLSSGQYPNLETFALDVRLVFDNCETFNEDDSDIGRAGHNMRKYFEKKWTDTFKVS
#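 BAZ2B 50 nM plus b-H3(5-23)K14Ac 50 nM, PBS pH 7.4/0.01% Tween-20, 30 min RT; compound added (max 110 uM), 30 min RT; streptavidin donor/Ni-chelate acceptor beads 10 ug/mL final, 20 min dark; AlphaScreen read.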
# JMJD2A Tudor: inhibitors of human JMJD2A Tudor domain | actives 4.4% (n = 390,000) | AID 504339 | Potency, µM (series often up to 114 µM), usual class: inhibitors | O75164 | AlphaScreen JMJD2A-Tudor / H3K4me3 peptide binding; further: nearly all actives have a fitted effect of over 50% in size
# PLK1 PBD block: inhibitors of human PLK1 polo-box domain binding; P53350; actives 2.8% (n = 360,000); Plk1 PBD binding of FITC phosphopeptide, fluorescence polarization; Potency, µM, usual class: inhibitors; further: series mostly up to about 57 µM; nearly all actives have a fitted effect of over 65% in size
# ALOX12 inh: blocks human arachidonate 12S-lipoxygenase; purified 12hLO, xylenol orange hydroperoxide absorbance; Potency, µM (titrated, usually from 108 µM), actives largely listed as inhibitors; actives 1.1% (n = 580,000)
#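 Purified human 12hLO at 150 nM in 25 mM Hepes, 0.01% Triton X-100, pH 7.0, preincubated 15 min at room temperature with compound. Reaction started with 40 uM arachidonic acid, 30 min at room temperature. Hydroperoxide measured by Fe-xylenol orange, 573/405 nm absorbance ratio.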
# Hits are given with their value; – = inactive; ? = inconclusive; · = no result given; ! = not active in a repeat; [ ] = remark or other dose. The call rests on the fitted dose curve; in most records, active means well fitted curve in the direction sought with a large enough effect; inconclusive means small, poorly fitted or top-dose-only effect, or another doubt; inactive means no such curve, though single readings can be large; an effect the other way counts as inactive or inconclusive.
SMILES,G9a inh,HP1b chromo inh,BAZ2B block,JMJD2A Tudor,PLK1 PBD block,ALOX12 inh
Cc1ccc(C(=O)Nc2cccc(CNCc3csc(C)n3)c2)cc1,·,·,·,·,·,–
Cc1ccsc1C(=O)N1CCC2(CC1)NC(=O)N(c1cccc(F)c1)N2,·,·,·,·,·,2.8µM
COc1cc(C2=NOC(C(=O)Nc3ccc(C)cc3)C2)cc(OC)c1OC (configuration not stated),–,–,–,–,–,–
Cc1cccc(C)c1NC(=O)CN1C(=O)S/C(=C\c2cccn2-c2cccc(C(=O)O)c2)C1=O,?,–,79.4µM,50.1µM,42.3µM,–
CC(C)(Oc1ccc(Cl)cc1)C(=O)Nc1nnc2n1CCS2,–,–,?,79µM,·,–
Cc1c(C(=O)Nc2c3c(nn2C(C)(C)C)CS(=O)(=O)C3)cccc1[N+](=O)[O-],–,–,–,?,7.5µM,–
COc1ccc(NC(=O)CSCc2cnn(-c3ccccc3)c2-n2cccc2)cc1,–,–,–,–,·,–
CN(C)S(=O)(=O)c1ccc2c(c1)C(=O)c1cc(S(=O)(=O)N(C)C)ccc1CC2,–[0.501 µM],–,–,–,·,–
COC(=O)[C@@]1(Cc2ccc(OC)cc2)[C@H]2c3cc(C(=O)N4CCCC4)n(Cc4ccc(S(C)(=O)=O)cc4)c3C[C@H]2CN1C(=O)c1ccccc1,·,·,·,·,–,–
Cc1cc(N2CCCC2)ccc1/C=C1/C(=O)N(C)C(=S)N1C,2.5µM,?,1.6µM,?,–,–
Cc1ccc(C2c3cccn3CCN2S(=O)(=O)c2ccc([N+](=O)[O-])cc2)cc1 (configuration not stated),14.1µM,?,7.08µM,?,·,–
COC(=O)c1sc2nc(CSc3nc4ccc(C)cc4[nH]3)[nH]c(=O)c2c1C,?,–,–,–,–,–
COC(=O)C(Cc1cnc(Cl)s1)(C(=O)OC)c1ccc(C(F)(F)F)cc1[N+](=O)[O-],–[12.7 µM],?,?,?,?,?
COc1ccc(NC(=O)O/N=C/c2ccccc2Cl)cc1,·,–,–,–,–,–
CCCSc1cc(N2CCN(C)CC2)nc(-c2ccc(OC)cc2)n1,50µM,–,50µM,?,–,–
COc1ccccc1N1CCN(C(=O)C[C@@H]2CCNC[C@@H]2Cc2cc(-c3ccc(F)cc3)on2)CC1,·,·,·,·,·,–
COCCOc1ccc2c(n1)CCN(C(=O)c1cc(C)nn1C)C2,·,·,·,·,·,–
C/C(=N/O)c1ccc(-n2cncn2)cc1,·,·,·,·,·,–
COc1ccc(-n2cc(-c3ccc(OC)c(OC)c3)[nH]c2=S)cc1,0.891µM,?,–,3.16µM,23.8µM,?
Cc1nc(C)c(-c2csc(Nc3ccccn3)n2)s1,?,–,?,–,–,?
COc1ccccc1-c1n[nH]c(=S)o1,?,–,–,–[11.4 µM],–,?
CCOC(=O)c1cnc(Nc2nc3ccccc3o2)nc1CN1CCN(C)CC1,–[0.501 µM],–,79µM,?,–,–
COc1ccc(CCNC(=O)CSc2ccc(-c3ccco3)nn2)cc1,–,–,?,–,–,–
CC1CCc2nc(-c3cc4c(ccc5ccccc54)oc3=O)sc2C1 (configuration not stated),·,–,·,–,·,·
Cc1cccc(NC(=O)c2ccccn2)c1C,?,–,–,7.94µM,–,?
CCc1nnc(NC(=O)CN2C(=O)/C(=C/c3ccc(OC)c(OC)c3)SC2=S)s1,?,·,–,·,·,·
COc1ccc(NS(=O)(=O)c2ccc(O)c(NC(=O)c3cc4c(C)nn(-c5ccc(F)cc5)c4s3)c2)cc1,–,–,–,?,75µM,·
Cc1cc(C(c2ccc(C)o2)c2ccc(C)o2)c(O)c([N+](=O)[O-])c1,35µM,16µM,45µM,40µM,–,35µM
Cc1cccc(C)c1Nc1nnc(SCC(=O)Nc2ncc(C(F)(F)F)cc2Cl)s1,2.2µM,–,–,25µM,?,–
CC(O)c1cccc(Oc2ncnc3sc(-c4ccccc4)cc23)c1 (configuration not stated),·,·,·,·,·,–
